Sampled rows, rich in hits. Any-hit rate of the full collection: about 2.3%.
TPT1 inhibitor: C. albicans TPT1 enzyme inhibition | recombinant caTPT1, FP RNA substrate dephosphorylation | inhibition, % at 5 µM | hit rate 0.81% among 300,000 | AID 1962;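 active means inhibition above the mean of all tested compounds plus 3 SD, set per screening campaign, cut at about 24% in these data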;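 further: plate controls were DMSO alone for no effect and ferristatin control at 100 nM for full effect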
Calb FLC: affects C. albicans growth with fluconazole. C. albicans CaCi-2 (fluconazole-resistant clinical isolate) + fluconazole, Alamar Blue growth, 48 h. growth inhibition, % (no concentration beside the values). hit rate 0.57% among 300,000. AID 1979;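 active means growth inhibition above about 58% in most replicates, limit read from the data, passing the limit was not always enough; inconclusive means exactly half the replicates above a set limit; inactive means most replicates below a set limit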;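 further: all wells also contain fluconazole at 8 µg/ml as a sub-toxic cotreatment; 0% = median of DMSO wells and 100% = median of geldanamycin control wells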
Rpn11 block: blocks the human proteasome subunit Rpn11. O00487. human 26S proteasome, Ub4-pepOG fluorescence polarization; 20S core pre-blocked with epoxomicin. inhibition, % at 20 µM. hit rate 0.59% among 360,000. AID 588493;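 active means inhibition at 20 µM, scaled to each plate's controls, above about 33%, limit read from the data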
Target sequence (O00487 whole entry, looked up): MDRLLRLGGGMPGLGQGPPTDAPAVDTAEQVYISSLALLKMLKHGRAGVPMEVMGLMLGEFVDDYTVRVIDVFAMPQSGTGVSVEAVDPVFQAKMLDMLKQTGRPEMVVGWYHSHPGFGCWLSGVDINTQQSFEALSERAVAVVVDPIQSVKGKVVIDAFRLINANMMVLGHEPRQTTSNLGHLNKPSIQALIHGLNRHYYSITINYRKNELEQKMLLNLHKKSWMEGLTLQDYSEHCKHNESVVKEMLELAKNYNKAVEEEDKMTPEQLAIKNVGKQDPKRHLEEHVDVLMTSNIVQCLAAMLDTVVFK
Rin1 Abl inh: human Rin1-Abl interaction inhibition; P00519+Q13671; TR-FRET Rin1/Abl binding, biochemical; inhibition, % at 7.35 µM; hit rate 0.4% among 360,000; AID 588664; in the data active means inhibition above about 5%, passing the limit was not always enough
IDE act: boosts human insulin-degrading enzyme activity in HEK cells. P14735. FAbeta-B cleavage, fluorescence polarization; 0% vehicle, 100% cell-free pure enzyme wells. activation, % at 5.96 µM. hit rate 0.073% among 340,000. AID 493087;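 active means activation above the mean of all tested compounds plus 3 SD, set per screening campaign, cut at about 17% in these data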
IDE cell inh: cellular human IDE inhibition; inhibition, % at 5.59 µM; HEK cells, FAbetaB cleavage, fluorescence polarization; hit rate 0.41% among 320,000; P14735;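 active means percent inhibition above the average of all tested compounds plus 3 SD, set per screening campaign, cut at about 16% in these data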;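 further: IDE supplied by intact live HEK cells; FP after avidin binding of uncleaved biotin substrate so inhibition keeps polarization high; 0% = DMSO wells and 100% = 60 µM reference IDE inhibitor Ii1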
Rin1-Abl confirm: Rin1-Abl interaction inhibition confirmation | hit rate 49% among 1,300 | inhibition, % at 7.35 µM | TR-FRET Rin1-Abl binding, purified proteins | shares compounds with Rin1 Abl inh
GFP quencher: GFP fluorescence interference artifact; shares compounds with Rin1 Abl inh; inhibitors/quenchers counterscreen; inhibition, % at 6.75 µM; hit rate 8.5% among 1,300; AID 602125;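 further: ABL1-eGFP fusion protein alone without its partner RIN1-SBP; 0% = protein with vehicle and 100% = wells lacking protein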
GFP quench dose: GFP fluorescence interference dose response; shares compounds with Rin1 Abl inh; 230 tested, under 10 active; GFP fluorescence interference/quenching counterscreen; IC50, µM; call rule not given here;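 further: ABL1-eGFP fusion protein alone without its RIN1 binding partner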
An asterisk follows results filed as active. Unless noted, no stated cut-off is given here; in the data, active means inhibition above about 6.5%; inactive means the rest.

CC(=O)c1ccc(OCC(=O)NC(=O)NC2CCCC2)cc1 was read as Rpn11 block 1.0 and Rin1 Abl inh -3.1.
`Cc1ccc(C(=O)Nc2cccc(-c3cnc4ccccc4n3)c2)cc1` gave TPT1 inhibitor -1.4, Calb FLC 9.0, Rpn11 block -3.7, Rin1 Abl inh -4.3, IDE act 4.1 and IDE cell inh 1.1.
Screening Cc1ccc(-c2nnc(N3CCN(C(=O)c4ccco4)CC3)c3ccccc23)cc1 returned TPT1 inhibitor 4.1, Calb FLC 2.6, Rpn11 block 0.8, Rin1 Abl inh 13.2*, IDE act 1.8, IDE cell inh 2.5, Rin1-Abl confirm 7.9* and GFP quencher 0.8.
Screening COc1ccc(CNC(=O)C2CCN(S(=O)(=O)N3CCC(C)CC3)CC2)c(OC)c1 returned Rpn11 block 3.9 and Rin1 Abl inh 0.6.
For NNC(=O)c1cc(O)c(O)c(O)c1 the results were TPT1 inhibitor -4.2, Calb FLC 95.2*, Rpn11 block -20.7, Rin1 Abl inh 33.6*, IDE act -0.8, IDE cell inh 0.0, Rin1-Abl confirm 51.3* and GFP quencher 7.1*.
Screening O=C(NCC[C@@H]1C[C@@H]2C=C[C@H]1C2)c1cc(COc2ccc(F)cc2F)on1 returned TPT1 inhibitor 5.0, Calb FLC -6.6, Rpn11 block 4.4, Rin1 Abl inh 1.8, IDE act -1.8 and IDE cell inh -0.9.
`Cc1ccc(/C=C2/NC(=O)N(c3ccccc3)C2=O)o1` gave TPT1 inhibitor -9.4, Calb FLC 25.1, Rpn11 block 5.3, Rin1 Abl inh -2.2, IDE act -4.1 and IDE cell inh 4.4.
`O=C(c1ccco1)N1CCN(C(=O)c2cc(-c3ccccc3)nc3ccccc23)CC1` gave TPT1 inhibitor -0.4, Calb FLC 2.5, Rpn11 block 1.8, Rin1 Abl inh -1.1, IDE act -0.1 and IDE cell inh 3.0.
Cc1ccsc1C(=O)N1CCN(c2ncc(C(F)(F)F)cc2Cl)CC1 was read as TPT1 inhibitor -2.9, Calb FLC -1.8, Rpn11 block -4.9, Rin1 Abl inh 0.0, IDE act -1.0 and IDE cell inh 1.8.
COc1ccc(CC(N)c2csc(NC(=O)NCCc3ccccc3)n2)cc1 (stereo not drawn) was read as Rpn11 block -0.9, Rin1 Abl inh 10.0*, Rin1-Abl confirm 6.8* and GFP quencher 1.4.
Screening COc1cc(/C=C(\C#N)c2nc3ccccc3[nH]2)ccc1Oc1ccc([N+](=O)[O-])cn1 returned TPT1 inhibitor 13.7, Calb FLC 7.2, Rpn11 block 26.7, Rin1 Abl inh -1.0, IDE act -9.6 and IDE cell inh 6.4.
CC(=O)C1=C(C)NC(SCC(N)=O)=C(C#N)C1c1ccco1 (stereo not drawn) was read as TPT1 inhibitor 0.5, Calb FLC 0.2, Rpn11 block -4.4, Rin1 Abl inh 0.0, IDE act 2.5 and IDE cell inh 5.2.
For Cc1c(C(=O)O)c(O)cc2c1C(=O)c1c(O)c([C@@H]3O[C@H](CO)[C@@H](O)[C@H](O)[C@H]3O)c(O)c(O)c1C2=O the results were Rpn11 block 2.6, Rin1 Abl inh 21.3*, IDE act 1.9, IDE cell inh -3.2, Rin1-Abl confirm 26.9* and GFP quencher 5.3.
For CC/C(=N/O)C(=O)c1ccc(Br)cc1 the results were TPT1 inhibitor 1.6, Calb FLC -20.6, Rpn11 block 10.9, Rin1 Abl inh -3.8, IDE act -1.3 and IDE cell inh 6.2.
CNCc1ccccc1Sc1ccc(O)c(O)c1 was read as TPT1 inhibitor -1.3, Calb FLC 106.6*, Rpn11 block -12.7, Rin1 Abl inh 11.9*, IDE act -1.4, IDE cell inh 10.4, Rin1-Abl confirm 6.4* and GFP quencher 0.4.
`O=c1[nH]c2ccccc2n1CCCSCCCn1c(=O)[nH]c2ccccc21` gave TPT1 inhibitor -3.1, Calb FLC 47.1, Rpn11 block -5.2, Rin1 Abl inh 8.7*, IDE act -14.3, IDE cell inh 6.9, Rin1-Abl confirm 14.4* and GFP quencher 0.7.
CN1CCc2c(sc3c2C(=O)NC(/C=C\c2ccccc2)N3)C1 (stereo not drawn) was read as TPT1 inhibitor 22.3, Calb FLC -1.3, Rin1 Abl inh -1.4 and IDE cell inh 10.9.
For CCc1cccc(NC(=O)c2sc3nc4n(c(=O)c3c2C)CCC4)c1 the results were TPT1 inhibitor -4.4, Calb FLC 3.5, Rpn11 block -5.1, Rin1 Abl inh 10.4*, IDE act -4.3, IDE cell inh 5.8, Rin1-Abl confirm -3.2 and GFP quencher -0.2.
For CN(/N=C/c1ccc(O)cc1O)c1ncc(C(F)(F)F)cc1Cl the results were TPT1 inhibitor 1.0, Calb FLC 22.3, Rpn11 block -0.5, Rin1 Abl inh 8.6*, IDE act 0.8, IDE cell inh 7.7, Rin1-Abl confirm 0.3 and GFP quencher -0.4.
Screening CC(=O)c1c(C)[nH]c(C(=O)Nc2ccccc2N2CCOCC2)c1C returned TPT1 inhibitor -1.8, Calb FLC -55.9, Rpn11 block 8.4, Rin1 Abl inh 4.7*, IDE act 6.1, IDE cell inh 3.1, Rin1-Abl confirm -2.9 and GFP quencher 0.3.
CCOC(=O)CCCCCC(=O)Nc1ccc2c(c1)CC(=O)N([C@H](C)CO)C[C@@H](C)[C@H](CN(C)Cc1ccc3c(c1)OCO3)O2 was read as Rpn11 block 4.3, Rin1 Abl inh 15.8*, IDE act -2.3, IDE cell inh 5.8, Rin1-Abl confirm 17.6*, GFP quencher -0.7 and GFP quench dose >67.7.
`C[C@@H]1CN([C@@H](C)CO)C(=O)c2cc(NC(=O)c3ccccc3)ccc2O[C@@H](C)CCCCO[C@@H]1CN(C)Cc1ccc(C(F)(F)F)cc1` gave Rpn11 block 10.8 and Rin1 Abl inh 0.0.
`COC(=O)CN1C(=O)[C@@H]2[C@H](C1=O)[C@@H]1CC(C(=O)OC)=C[C@@H](C(=O)OC)[C@@H]3C1=C(C(=O)[C@@]3(C)NC(=O)c1ccccc1)[C@@H]2C` gave TPT1 inhibitor -9.1, Calb FLC -2.6, Rpn11 block -10.4, Rin1 Abl inh 14.5*, IDE act 4.4, IDE cell inh 0.1, Rin1-Abl confirm 4.0 and GFP quencher 0.6.
C#CCOCCOCCOCCNc1nc(N2CCOCC2)nc(N2CCN(C(=O)[C@H](Cc3ccc(O)cc3)n3cc([C@@H](N)C(C)CC)nn3)CC2)n1 (stereo partly drawn) was read as TPT1 inhibitor -2.5, Calb FLC -11.0, Rpn11 block 5.1, Rin1 Abl inh 11.2*, IDE act 4.3, IDE cell inh -4.6, Rin1-Abl confirm 14.3* and GFP quencher -0.2.

Source: PubChem (several laboratories)
